# In the library only some 15% were active in any assay of this set; here they are far more common.
# HCMV inh: inhibitors of human cytomegalovirus | activity change, negative = inhibition, % at 57.5 µM | 4.5% of 410,000 active | HFF cells, HCMV-luciferase reporter, 72 h; active compounds read low | AID 1259415; in the data active means activity change below about -60%; inconclusive means no clear call, values can overlap the other calls; inactive means above about -39%
#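 Compounds were evaluated in HFFs infected with an HCMV luciferase reporter virus (MOI 1 PFU/cell). Luciferase in lysates collected 72 h post infection served as the replication measure.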
# Pf growth 48h: P. falciparum growth inhibition at 48 hours (one generation) | P. falciparum luciferase growth in erythrocytes, 48 h | AID 504832 | 5.9% of 310,000 active | Potency, µM (top dose mostly 28.7 µM), actives largely listed as inhibitors
#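 Luciferase-expressing P. falciparum in infected erythrocytes (2% hematocrit, 0.1% parasitemia final) in RPMI 1640/0.5% Albumax were exposed to compound for 48 hours at 37 C, 5% CO2; growth read as luminescence.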
# Sm TGR inh: blocks Schistosoma mansoni thioredoxin glutathione reductase | Q962Y6 | purified TGR, DTNB reduction, TNB absorbance 405 nm | Potency, µM (top dose mostly 114 µM), most hits filed as inhibitors | 3% of 360,000 active; further: nearly all actives have a fitted effect of over 60% in size
#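 First, TGR (20 nM dispensed) and NADPH were mixed with compound. Second, a 15 min room-temperature incubation followed. Third, further NADPH and then DTNB were added to start the reaction. Finally, TNB absorbance was monitored kinetically.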
# Pf growth 96h: P. falciparum growth inhibition at 96 hour, primary screen for plastid delayed-death inhibitors; P. falciparum luciferase reporter growth, 96 h; 6.9% of 320,000 active; AID 504834; Potency, µM (titrated, usually from 28.7 µM), actives largely listed as inhibitors
#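 96 h incubation, 37 C, 5% CO2, of luciferase-reporter P. falciparum-infected RBCs (2% hematocrit, 0.05% parasitemia final) with test compounds; endpoint luminescence.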
# HCV inhibitor: blocks hepatitis C virus. Huh7.5.1 HCVcc-Cre infection, luciferase reporter, 44 h. Potency, µM (top dose mostly 41.8 µM), actives largely listed as inhibitors. 3.4% of 340,000 active. AID 651820
#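 After 44 h co-culture of compound, cells and HCVcc-Cre (~0.5 moi), substrate is added for 15 min at room temperature and luciferase measured over 15 sec. Cells were seeded at 1,000/well and pre-cultured 4 h.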
# SARS PLP yeast: SARS-CoV PLP inhibition in yeast | S. cerevisiae expressing SARS-CoV PLpro, growth rescue | Potency, µM (highest dose often 32.9 µM), actives largely listed as activators | 0.19% of 330,000 active | AID 485353; calls by dose curve; further: nearly all actives have a fitted effect of over 55% in size
# Hits are given with their value; n = inactive; u = inconclusive; x = no result given; [ ] = remark or other dose. Unless noted, the call rests on the fitted dose curve; in most records, active means well fitted curve in the direction sought with a large enough effect; inconclusive means small, poorly fitted or top-dose-only effect, or another doubt; inactive means no such curve, though single readings can be large; an effect the other way counts as inactive or inconclusive.
SMILES,HCMV inh,Pf growth 48h,Sm TGR inh,Pf growth 96h,HCV inhibitor,SARS PLP yeast
COCCOc1ccc(C(F)(F)F)cc1NC(=O)COC(=O)c1c(C)noc1C,n,9.3µM,n,4.7µM,n,n
O=C(NCc1ccc(F)cc1)c1c(O)nc2ccccn2c1=O,-61.5,x,n,x,x,x
O=C(Nc1cccc(Cl)c1)C1CCCN(C2=NS(=O)(=O)c3ccccc32)C1 (centres undefined),n,u,n,n,n,n
O=C(O)COc1ccccc1C1C2C(=O)N(c3ccccc3)C(=O)C2ON1c1ccccc1 (centres undefined),n,n,22.4µM,x,n,n
COc1ccccc1C(CNC(=O)CCNC(=O)c1ccccc1Cl)N1CCCC1 (centres undefined),n,u,n,n,n,x
Cc1cccc([C@@H]2[C@@H]3C(=O)N(Cc4ccccc4)C(=O)[C@@H]3[C@]3(Cc4ccc(Cl)cc4)C(=O)N(c4ccc(Br)cc4)C(=O)N23)c1,n,u,n,8.3µM,n,n
Cc1nc(CCNC(=O)C2CCC(=O)N(Cc3ccc(Cl)cc3)C2)sc1C (centres undefined),n,u,n,n,n,n
O=C(N/N=C/c1sc(N2CCOCC2)nc1-c1ccccc1)c1cccc(S(=O)(=O)N2CCOCC2)c1,-100,1.9µM,n,2.1µM,u,n
CS(=O)(=O)c1ccc(Cl)c(NC(=O)COC(=O)C23CC4CC(CC(C4)C2)C3)c1,n,5.2µM,n,8.3µM,n,n
COc1ccccc1NC(=S)NC1CC2CCC1C2 (centres undefined),u,n,n,u,n,n
CCOC(=O)/C(=N/Nc1ccccc1)N1CCCc2ccccc21,-63.1,14.7µM,n,u,n,u
COCCCNc1nc(NCc2ccc(C)cc2)c2cnn(C)c2n1,n,x,n,x,x,x
O=C(c1cccnc1)N1CC(=O)N2[C@@H](CO)[C@H](c3ccc(Br)cc3)[C@@H]2C1,n,x,x,x,x,x
Clc1cccc(CSc2nnc(-c3cccnc3)n2Cc2ccco2)c1,n,u,u,n,n,u
CC(CN1C(C)CCCC1C)OC(=O)c1cccc(Br)c1 (centres undefined),n,n,n,n,n,n
COc1cccc(NC(=O)c2oc3ccccc3c2NC(=O)C(C)(C)C)c1,u,u,n,n,8.9µM,n
CC1(C(=O)NS(=O)(=O)c2ccc(F)cc2F)CCN1C(=O)Cc1ccc(Cl)cc1Cl (centres undefined),n,x,x,x,x,x
COc1cc(NC(=O)Cn2cc(S(=O)(=O)N3CCC(C)CC3)c3ccccc3c2=O)cc(OC)c1OC,n,x,n,x,x,x
Cc1oc2cc3oc(=O)c(CCC(=O)NCc4ccccn4)c(C)c3cc2c1C,n,n,n,u,u,n
CCc1c(C)sc(NC(=O)CC#N)c1C#N,n,n,n,0.83µM,n,n
COc1ccc(Br)cc1-c1noc(-c2ccccc2)n1,n,n,n,x,n,u
C(=N\Nc1nc2ccccc2s1)/c1ccc2c(c1)OCO2,n,n,n,u,n,n
CNC(=S)N/N=C/c1cn(CCOc2cccc(OC)c2)c2ccccc12,n,u,n,u,10µM,n
Cn1c(=O)c2c(nc3n2CC(COc2ccccc2)O3)n(C)c1=O (centres undefined),n,n,n,9.3µM,n,n
C/C(=N\NC(=O)c1ccco1)c1ccc(-c2ccccc2)cc1,n,u,n,u,n,n
SMILES,HCMV inh,Pf growth 48h,Sm TGR inh,Pf growth 96h,HCV inhibitor,SARS PLP yeast
O=C(/C=C/c1ccco1)N1CCC(Cc2ccccc2)CC1,n,u,20µM,n[5.75 µM],n,n
COc1ccc(CCNC(=S)NC(=O)c2cccc(Cl)c2)cc1OC,n,u,n,u,n,n
CN(C)Cc1c(O)ccc2c1O/C(=C\C=C\c1ccccc1)C2=O,-65.0,1.65µM,11.2µM,n,n,n
COc1ccc2ccccc2c1/C=N/Nc1ccc(Cl)c(C(=O)O)c1,n,n,u,u,n,n
Nc1cc2c3c(cccc3c1)C(=O)N(CCN1CCCC1)C2=O,-95.6,11.7µM,n,5.86µM,10µM,n
COc1ccccc1/C=C/C=N/NC(=O)c1ccccn1,n,n,n,n,n,n
O=C1C(Cc2ccccc2)S/C(=N/N=C/c2ccco2)N1c1ccccc1 (centres undefined),n,n,u,0.262µM,n,n
CCOc1ccc(N2C(=O)CC(N3CCN(C(=O)CN4CCCC4)CC3)C2=O)cc1 (centres undefined),n,n,35µM,n,n,n
COc1cccc(C=C2SC(=S)NC2=O)c1,n,x,x,x,n,x
COc1ccc(NC(=S)NC2CCCCC2)cn1,-87,n,n,n,n,n
O=C(NCc1ccc(Cl)cc1)C(=O)NCC(c1cccnc1)N1CCN(c2ccccc2)CC1 (centres undefined),u,x,n,x,x,x
CCCCCCCCCCCCCCCCN,x,n,x,n,x,x
CC(C)Cc1nc2sc3c(SCC(N)=O)ncnc3c2c2c1CCC2,n,n,n,n,n,n
CC(C)CCN(C(=S)Nc1cccc(F)c1)C1CCN(C(C)C)CC1,n,u,n,n,11µM,n
Cc1ccc(C2Nc3ccccc3-c3nc4ccccc4n32)o1 (centres undefined),n,n,n,n,u,n
COC(=O)c1ccc([C@@H]2C[C@H]3CN(Cc4cccnc4)C(=O)[C@]34CCCN24)cc1,n,u,u,10µM,n,n
C=CCn1c(=O)c2ccccc2n2c(SC(C)C(=O)Nc3nc(-c4ccccc4)cs3)nnc12 (centres undefined),n,10µM,n,u,u,n
C=CCOC(=O)C1=C(C)OC(N)=C(C#N)C1c1ccccc1F (centres undefined),n,x,n,x,n,n
Cc1cc(NC(=O)c2ccccc2)ncc1NC(=O)c1ccco1,n,n,22µM,x,n,n
O=c1oc(Cc2ccccc2)nc2ccccc12,n,n,n,n,n,n
CCOC(=O)C1CCN(c2c(NCc3ccc(C(=O)NCCOC)cc3)c(=O)c2=O)CC1,u,n,n,n,n,n
COc1cc(/C=C(/C#N)c2ccccc2F)ccc1OCc1ccccc1,n,12µM,n,n,u,n
O=C(c1ccccc1Cl)N1CCCC(c2nc3c(nnn3Cc3ccc(F)cc3F)c(=O)[nH]2)C1 (centres undefined),n,x,n,x,x,x
Cc1ccc(S(=O)(=O)Nc2c(C)cc(C)nc2Cl)cc1,n,n,n,2.6µM,n,n
COc1ccccc1N(C)S(=O)(=O)c1ccc(C)c(C(=O)NCc2ccccn2)c1,n,10µM,n,u,n,n
